Screens: PubChem BioAssay, National Center for Advancing Translational Sciences (NCATS)
The list is not random: actives were taken first. Their share in the collection is about 10%.
LMNA splice mod – modulators of lamin A splicing; 200,000 tested, 0.01% active; Potency, µM (highest dose often 46.1 µM), for inactives: top-dose ratio change, negative = inhibition, hits mostly inhibitors; HeLa LMNA splicing GFP/RFP minigene ratio, 48 h; active = well fitted inhibition curve with a large enough effect in the signal ratio, with a control signal flat, not every such curve was filed as active; inconclusive = small, poorly fitted or top-dose-only effect, or effect the other way, or a change in a side signal; the % refers to the signal ratio; note: potency is the fitted concentration of half-maximal effect
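S3 HeLa stable clones carrying a lamin A-EGFP splicing minigene plus DsRed2 were seeded at 600 cells/well in Opti-MEM with 2% FBS, pin-dosed and incubated 48 h at 37°C. Acumen cytometry (488 nm) gave the GFP/RFP total-intensity ratio.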
PNC inhibitor – blocks assembly of the perinucleolar compartment | PC3M PTB-GFP, PNC prevalence imaging, 16 h; active compounds read low | activity change (PNC), negative = inhibition, % at 10 µM | 140,000 tested, 3.1% active | AID 2417;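 active = readout at or below -70, meaning at least 70% loss of cells showing the perinucleolar compartment, a nuclear body marking cancer cells; inconclusive = readout between -30 and a set limit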;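 note: plate controls were DMSO wells for no effect and camptothecin positive control wells for full effect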
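Compounds are pinned in duplicate onto adhered PC3M cells stably expressing GFP-tagged PTB and incubated 16 h at 37 C. Cells are then fixed, nuclei stained with Hoechst, and PNC-positive cells counted.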
KinaseGlo FLuc – Kinase-Glo luciferase inhibition (counter-screen). AID 1379. 200,000 tested, 0.28% active. Q27757. Kinase-Glo luciferase, ATP luminescence, 8 min. Potency, µM (highest dose often 38.3 µM), for the others: at the highest dose activity change, negative = inhibition, usual class: inhibitors; active = well fitted inhibition curve with a large enough effect; inconclusive = small, poorly fitted or top-dose-only effect; note: potency is the fitted concentration of half-maximal effect; nearly all actives have a fitted effect of over 60% in size
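Recombinant Kinase-Glo luciferase, 10 uM ATP (linear range), luciferin; imidazole pH 7.2 / KCl / MgCl2 / Tween / BSA buffer; 8 min RT; luminescence.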
ALDH1A1 block – inhibitors of human aldehyde dehydrogenase 1A1. Purified ALDH1A1, NADH fluorescence, propionaldehyde substrate. Potency, µM (series often up to 75.3 µM), without a hit: top-dose activity, negative = inhibition, usual class: inhibitors. P00352. AID 1030. 220,000 tested, 7.3% active;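 note: potency is the fitted concentration of half-maximal effect; plate controls were no enzyme wells and a reference inhibitor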
Target sequence (P00352 whole entry, looked up): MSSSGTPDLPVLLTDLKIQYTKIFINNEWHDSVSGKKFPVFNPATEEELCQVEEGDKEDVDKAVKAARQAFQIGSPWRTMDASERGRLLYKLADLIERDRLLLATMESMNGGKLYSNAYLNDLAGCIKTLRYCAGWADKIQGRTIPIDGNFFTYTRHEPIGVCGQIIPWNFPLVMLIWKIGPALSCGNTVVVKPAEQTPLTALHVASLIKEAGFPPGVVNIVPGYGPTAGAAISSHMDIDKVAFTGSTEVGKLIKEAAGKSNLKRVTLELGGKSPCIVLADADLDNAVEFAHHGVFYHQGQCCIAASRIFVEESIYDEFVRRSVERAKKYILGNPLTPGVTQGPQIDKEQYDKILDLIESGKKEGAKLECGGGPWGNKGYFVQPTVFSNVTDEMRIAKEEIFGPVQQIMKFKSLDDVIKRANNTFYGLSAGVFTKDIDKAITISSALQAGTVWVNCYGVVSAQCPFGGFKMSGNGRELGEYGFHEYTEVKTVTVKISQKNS
HPGD inh – blocks human HPGD enzyme activity; 150,000 tested, 4.3% active; purified HPGD, NADH fluorescence kinetic, PGE2 substrate; Potency, µM, for inactives: at the highest dose activity change, negative = inhibition, hits mostly inhibitors; note: potency is the fitted concentration of half-maximal effect
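NADH formation kinetics: reaction with 30 uM PGE2 and 1 mM NAD+ (final), 20 nM enzyme, Tris-HCl pH 8 with Tween 20, after 15 min compound preincubation at room temperature. Fluorescence change, last versus first of five reads.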
Numbers without * were called inactive; ? = inconclusive; / = no result given; [ ] = dose if it differs, or a comment. Unless noted, calls come from the whole dose curve; as a rule, active = well fitted inhibition curve with a large enough effect (not every such curve was filed as active); inconclusive = small, poorly fitted or top-dose-only effect, or another doubt; inactive = no such curve, though single readings can be large or run the other way. Unless noted, % is set by controls: 0 for no effect and ±100 for the full control effect.

SMILES	LMNA splice mod	PNC inhibitor	KinaseGlo FLuc	ALDH1A1 block	HPGD inh
Cc1ccc([N+](=O)[O-])cc1NC(=O)c1ccc(C(C)(C)C)cc1	14%	?	-1%	-9%	16µM*
C[C@@H](NC(=O)c1nc[nH]c1C(=O)N[C@@H](Cc1ccccc1)C(=O)OC(C)(C)C)c1ccccc1	/	/	/	1%	/
O=C1NC(=O)c2cc([N+](=O)[O-])ccc21	/	/	/	2%	-9%
C[C@@H](N)C1CCC(C(=O)Nc2ccncc2)CC1 (stereo not given in full)	?	/	-1%	11%	-17%
O=c1[nH]c(S)nc2sc3c(c12)CCCC3	/	/	1%	4.5µM*	/
COc1ccc(CC(N)C(=O)N[C@H]2[C@@H](O)[C@H](n3cnc4c(N(C)C)ncnc43)O[C@@H]2CO)cc1 (stereo not given in full)	/	/	1%[39.9 µM]	-5%	-5%
CCc1ccc(C(=O)Nc2ccc(S(=O)(=O)Nc3nc(C)cc(C)n3)cc2)o1	10%	-107*	3%	?	-15%
Cn1c(SCC(=O)N2CCCc3ccccc32)nnc1-c1ccccc1	?	6	-2%	25µM*	-8%
Fc1ccc(-c2ccnc(=S)[nH]2)cc1	-12%	33	4%	?	18µM*
O=C(CN1CCCCCC1)N/N=C/c1ccc(Cl)c(Cl)c1	-8%	-6	-2%	-14%	-20%
Nn1cnc2c(c1=O)C1(CCCCC1)Cc1ccccc1-2	?	?	-1%	?	2%
COc1ccc(OC)c(NC(=O)CSc2nnc(CNC(=O)c3ccco3)o2)c1	4%	-16	-1%	10µM*	-16%
Cc1ccc(NC(=S)Nc2ccc(C(C)C)cc2)cc1S(=O)(=O)N1CCCCCC1	?	-15	3%	18µM*	?
COc1ccc(NC(=O)N2CC3(CCN(C(=O)c4ccncc4)CC3)C2)cc1	/	/	-1%	4%	-3%
COc1ccc2c(c1)O[C@@H](c1cccc(C(F)(F)F)c1)[C@H](OC(=O)NS(=O)(=O)c1ccc(C)cc1)C2=O	/	/	1%	16%	-3%
Cc1ccccc1OCCNc1cc(N2CCNCC2)ccc1[N+](=O)[O-]	?	/	-1%	-15%	/
Cc1ccc(C)c(N2CCN(c3ncnc4c3cnn4-c3ccccc3)CC2)c1	0%	1	1%	?	?
C/C(=N/NC(=O)CNC(=O)c1ccccn1)c1ccccc1	-2%	?	1%	14µM*	?
S=C(NC1CCCC1)N1CCOCC1	/	/	1%	5%	/
O=C(NC(NC(=S)Nc1ccccc1C(=O)O)C(Cl)(Cl)Cl)c1ccco1 (stereo not given)	-9%	?	1%	?	?
Cc1ccc(-c2ccc(/C=N/N3C(=O)C4C5C=CC(CC5)C4C3=O)o2)c([N+](=O)[O-])c1 (stereo not given)	-20%	31	0%	0.89µM*	16µM*
Cc1ccc(Cn2ccn(Cc3ccccc3F)c(=O)c2=O)cc1	1%[46 µM]	/	/	/	/
CC(=O)Nc1ccc(S(=O)(=O)NCc2cccnc2)cc1	6%	9	-1%	5%	-3%
CNCc1ccccc1Sc1cc(O)ccc1O	-14%	-21	-1%	0.79µM*	8.9µM*
Cc1nc2scc(-c3cccs3)c2c(=O)[nH]1	-2%	?	-5%	11µM*	22µM*
SMILES	LMNA splice mod	PNC inhibitor	KinaseGlo FLuc	ALDH1A1 block	HPGD inh
COc1ccc(S(=O)(=O)N2CCCN(S(=O)(=O)c3ccc(OC)c(C)c3)CC2)cc1C	?	?	1%	-4%	-8%
Cc1ccc(C(C)C)cc1S(=O)(=O)NCc1cccnc1	-12%	-8	-8%	20µM*	-5%
O=C(NCC(=O)N(Cc1ccccc1)C(C(=O)NC1CCCC1)c1ccco1)c1ccco1 (stereo not given)	4%	?	-4%	?	-2%
Cc1ccc(NC(=O)N2CCC(N3CCN(Cc4ccccc4)C(=O)C3=O)CC2)cc1Cl	17%[46 µM]	/	/	/	/
COc1cccc(Cn2c(=O)c(-c3cccs3)nc3cnc(N(C)C)nc32)c1	16%	/	/	?	/
Cn1c(=O)n(C)c2cc(N3CCOCC3)c(NS(=O)(=O)c3cccc(C#N)c3)cc21	-2%[46 µM]	/	/	/	/
C[N+]1(C)CCC(=C2c3ccccc3CC(=O)c3sccc32)CC1	13%	-9	-8%	7.1µM*	?
[O-]/C(=C(\C(=S)Nc1cccc2ccccc12)[n+]1ccccc1)c1ccc2c(c1)OCCO2	21%	-18	2%	10µM*	?
CCCC(C)c1nnc(NC(=O)CS(=O)(=O)Cc2ccccc2)s1 (stereo not given)	-3%	6	-3%	25µM*	13µM*
O=Cc1c(-c2ccc(F)cc2)nc2ccccn12	/	/	-5%	?	/
O=C(CSCC(=O)N1CCN(c2ccccc2)CC1)Nc1nc(-c2ccc(Cl)s2)cs1	?	-108*	3%	?	-18%
CCOc1ccc(S(=O)(=O)NCC(c2ccco2)S(=O)(=O)c2ccc(F)cc2)cc1 (stereo not given)	10%[46 µM]	/	/	/	/
CCc1cc2ccc(OC)cc2nc1SCC(=O)NNC(=O)c1ccco1	-15%[46 µM]	/	2%	6.3µM*	/
O=C(c1ccncc1)N1CCC[C@@]2(CCN(C(c3ccccc3)c3ccccc3)C2)C1	/	/	-2%	-5%	-3%
Cc1cc(-c2n[nH]c(=S)n2/N=C/c2ccccc2[N+](=O)[O-])n[nH]1	-2%	-16	2%	4%	-26%
COc1ccccc1CNc1ncncc1-c1ccoc1	?	/	1%	25µM*	-23%
Cc1ccc(C(=O)NC(=S)NCC2CCCO2)cc1Br (stereo not given)	?	-15	0%	8.9µM*	-11%
Cc1ccccc1NC(=O)c1c(C)[nH]c(=S)c(C#N)c1-c1ccco1	-6%	10	3%	-1%	-19%
O=C(C(=O)N1CCN(C(=O)c2ccco2)CC1)c1c[nH]c2ccccc12	11%[9.22 µM]	/	1%	2%	/
CCn1ncc(Br)c1C(=O)Nc1nccs1	-12%	?	2%	-14%	25µM*
Cc1ncoc1C(=O)N1CCCC(C(=O)c2ccc(C(F)(F)F)cc2)C1 (stereo not given)	/	/	0%	16µM*	/
Cc1ccccc1C(=O)Oc1ccc(Br)cc1C(=S)N1CCCC1	5%	32	-2%	-14%	-18%
O=C(Nc1cccc(F)c1)N1CCCC2(CCN(S(=O)(=O)c3ccccc3)CC2)C1	/	/	-3%	-13%	-4%
CN(C)c1ccc(/C=C/c2cc[n+](C)cc2)cc1	?	1	-14%	14µM*	-6%
COc1ccc(OC)c(C2C(C(C)=O)=C(O)C(=O)N2c2ccc(F)cc2)c1 (stereo not given)	-5%	-14	17%	?	-14%
CC(C)(C)Nc1oc(-c2ccccc2)nc1-c1ccccc1F	/	/	1%	-5%	-11%
